Test results: PubChem BioAssay AID1458 (National Center for Advancing Translational Sciences (NCATS), 2008)
In all, about 210,000 compounds went through this assay and about 5,900 (2.8%) were called active. Roughly 5% stayed inconclusive and do not appear here. The list comes from a sample in which actives are over-represented; it also holds similar structures and randomly drawn compounds. A call without a number means that no potency is given here. A number with no mark means an inactive call. The call rests on the fitted dose curve; in most records, active means well fitted activation curve with a large enough effect; inconclusive means small, poorly fitted or top-dose-only effect; inactive means no such curve, though single readings can be large or run the other way.

Assay: qHTS Assay for Enhancers of SMN2 Splice Variant Expression; further: nearly all actives have a fitted effect of over 55% in size
Settings: HEK293 SMN2-luciferase splicing reporter, luminescence, 30-36 h; series mostly up to 46.1 µM
In short: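 HEK293 cells carry an SMN2 […]–luciferase reporter in which exon 7 inclusion puts luciferase in frame. Cells were plated 10-12 h before compound addition, then incubated 30-36 h at 37C. ONE-Glo luminescence was read; sodium butyrate at 4.5 mM final served as control.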
Potency means the concentration at half of the fitted maximal effect.

Structure (SMILES)	Potency	activity change, positive = activation
Cc1cccc(N(CC(=O)Nc2ccc(-c3nc4ccc(C)cc4s3)cc2)S(C)(=O)=O)c1	inactive	
Cc1cccc(NC(=O)c2nnn(CC(=O)Nc3ccc(C(C)C)cc3)c2N)c1C	inactive	
Cc1nc(NC(=O)C23CCC(C)(C(=O)O2)C3(C)C)sc1C (configuration not stated)	inactive	
O=C(CC1Oc2ccccc2NC1=O)NCc1ccc(F)cc1 (configuration not stated)	inactive	
O=C(O)c1ccc(N=NN2CCOCC2)cc1		-3.34% [at 1.84 µM]
Cc1ccc2nc3c(cc(C(=O)NC4CCCCC4)c(=N)n3C(C)C)c(=O)n2c1	inactive	
COc1ccccc1CNc1ncnc2ccc(-c3c(C)noc3C)cc12	10 µM (active)	
COc1ccccc1Nc1cc(C(=O)NCCCN(C)C2CCCCC2)c2ccccc2n1	inactive	
CCN(CC)S(=O)(=O)c1ccc2c(c1)N(CC(=O)NCc1ccccc1)C(=O)CS2	inactive	
CCOc1ccc2cc(C#N)c(SCC(=O)OC)nc2c1	11.2 µM (active)	
CCN(CC)CCNC(=O)Cn1ncc2c3ccccc3n(Cc3ccccc3C)c2c1=O	inactive	
O=C(Nc1nnc(CCc2ccccc2)s1)C1CCCO1 (configuration not stated)	inactive	
O=C(/C=C/c1ccco1)Nc1ccc(Oc2ccccc2)cc1	inactive	
Cc1ccnc(NC(=O)c2ccoc2C)c1	15.8 µM (active)	
CCN(CCCNC(=O)c1cc(Nc2ccc(OC)cc2)nc2ccccc12)c1cccc(C)c1	inactive	
COc1cc(/C=C/CO)cc(OC)c1O[C@@H]1O[C@H](CO)[C@@H](O)[C@H](O)[C@H]1O	inactive	
CCOC(=O)N1CCC(NC(=O)c2ccc3nc(N4CCOCC4)sc3c2)CC1	inactive	
CC(C)c1ccc(NS(=O)(=O)c2ccc3[nH]cc(C(=O)NC4CCCC4)c(=O)c3c2)cc1	inactive	
COc1ccc2oc(-c3cccc(NC(=O)CSc4ccc(Cl)cc4)c3)nc2c1	8.91 µM (active)	
CCOC(=O)c1cccc(NC(=O)C(Cc2ccccc2)NS(=O)(=O)c2cccc3nsnc23)c1 (configuration not stated)	inactive	
CC(CCCc1ccccc1)NC(=O)c1nn(-c2ccc(Cl)cc2)nc1CO (configuration not stated)	inactive	
COc1ccc(CC(N)C(=O)NC2C(O)[C@H](n3cnc4c(N(C)C)ncnc43)O[C@@H]2CO)cc1 (some centres not stated)	inactive	

Structure (SMILES)	Potency	activity change, positive = activation
COc1ccccc1N1CCN(c2ncnc3onc(-c4cccc(Cl)c4)c23)CC1	inactive	
CCOc1cccc(C(=O)Nc2cccnc2)c1	inactive	
COc1cc(C)c(Cl)cc1S(=O)(=O)n1ccnc1	inactive	
c1ccc(CCc2nc(-c3ccncc3)no2)cc1	inactive	
Cc1ccc(NC(=O)CN2c3ccccc3S(=O)(=O)c3ccccc32)cc1F	inactive	
O=C(CSCc1ccc(Cl)cc1)N1CCN(Cc2ccc3c(c2)OCO3)CC1	inactive	
CC(C)Cc1cc(C(=O)NCCc2ccccc2)no1	12.6 µM (active)	
Cc1nn(-c2ccc([N+](=O)[O-])cc2)c(N)c1-c1ccccc1	10 µM (active)	
COc1ccc2nc(Nc3nc4cc5c(cc4s3)OCCO5)sc2c1	20 µM (active)	
OC(c1nnc(-c2ccccc2)o1)c1cccs1 (configuration not stated)	inactive	
Cc1ccc(Cl)cc1NC(=O)CCS(=O)(=O)c1ccc(Br)s1	inactive	
CCCCC(CC)CNC(=O)C1CCN(S(=O)(=O)c2cccc3nsnc23)CC1 (configuration not stated)	inactive	
COc1cc(/C=N/n2c(C)n[nH]c2=S)ccc1OCc1ccccc1	12.6 µM (active)	
CCOc1ccccc1NC(=O)c1ccc2c(c1)CCN2S(=O)(=O)c1ccc(C)cc1	inactive	
CC(=O)Nc1ccccc1NC(=O)c1cc(C)cc(C)c1	inactive	
CN(c1ccccc1)S(=O)(=O)c1ccc(Cl)c(C(=O)NCCc2c[nH]c3ccccc23)c1	inactive	
COc1ccc(-c2nc(-c3ccccc3)no2)c(OC)c1	0.447 µM (active)	
COc1ccc(Nc2nc(-c3ccccc3)cs2)cc1	10 µM (active)	
CCOc1cccc(C(=O)Nc2nnc(-c3cccs3)s2)c1	12.6 µM (active)	
COC(=O)c1cn(-c2ccccc2)nc1-c1cccnc1	inactive	
CCCC12CN3CC(CCC)(CN(C1)C3c1c[nH]c3ccc(OC)cc13)C2=O (configuration not stated)	inactive	
CCC(=O)N1CCc2cc(Br)cc(S(=O)(=O)CCC(=O)N3CCN(c4ccc(F)cc4)CC3)c21	inactive	

Structure (SMILES)	Potency	activity change, positive = activation
CCCn1c(=N)n(CC(O)COc2ccccc2OC)c2ccccc21 (configuration not stated)	inactive	
O=C(O)c1cccc(N=NN2CCCCCC2)c1	0.631 µM (active)	
CNC(=S)N1N=C(c2ccccc2)CC1c1ccc(Br)cc1 (configuration not stated)	inactive	
O=C(Cc1nn[nH]n1)NCCC1=CCCCC1	inactive	
COc1ccc(N(C)C(=O)C2CCN(S(=O)(=O)c3cc(Br)cc4c3N(C(C)=O)CC4)CC2)cc1	inactive	
Cc1ccc(S(=O)(=O)n2nc(-c3ccc(Cl)cc3)nc2NCc2ccccc2)cc1	inactive	
CCn1c(SCc2ccccc2)nc2c(c1=O)SCC2	inactive	
Cc1cccc(-n2c(C)cc(/C=N\NC(=O)c3cccs3)c2C)c1	2 µM (active)	
COc1ccccc1CNC(=O)CCn1c(=O)c2ccccc2n(CC(=O)Nc2ccc(Br)cc2F)c1=O	inactive	
CCc1ccc(NC(=O)c2sc3nc4c(cc3c2N)CN(CC)CC4)cc1	inactive	
CC(C)c1ccc(NC(=O)NC2CCCCC2)cc1	11.2 µM (active)	
Cc1ccc(-c2nnc(-c3ccc(NC(=O)c4cccs4)cc3)o2)cc1	inactive	
CCCCN1C(=O)c2[nH]nc(-c3ccccc3O)c2C1c1cccc(OCc2ccccc2)c1 (configuration not stated)	inactive	
CCc1nccn1S(=O)(=O)c1cc(Br)ccc1Br	inactive	
COc1cc(OC)cc(-c2nc3nc(C)c(CCC(=O)Nc4ccccc4)c(C)n3n2)c1	inactive	
CS(=O)(=O)N(C(=O)NC(=O)NC1CCS(=O)(=O)C1)C1CCCCC1 (configuration not stated)	inactive	
Cc1ccc(/C=N\n2c(-c3ccccc3)n[nH]c2=S)s1	inactive	
CC(C)NC(=O)c1nn(-c2ccccc2F)nc1CO	inactive	
CSc1ccccc1-c1nnc(-c2ccc(Cl)cc2)o1	14.1 µM (active)	
Cc1ccc(-c2nc3cccc(C)n3c2Nc2ccc3c(c2)OCCO3)cc1	inactive	
NC(=O)CSc1nc2c(oc3ccccc32)c(=O)n1Cc1ccccc1	inactive	
O=c1oc2ccccc2cc1-c1cn(-c2ccccc2)c(=S)[nH]1	inactive	

Structure (SMILES)	Potency	activity change, positive = activation
CC(=O)Nc1cc2ccc(OC(C)=O)cc2oc1=O	inactive	
COC(=O)c1c(NC(=O)c2cc(=O)c3c(C)cc(C)cc3o2)sc2c1CCCC2	inactive	
COc1ccc(NC(=O)CCN2CCN(CCO)CC2)cc1	inactive	
COc1ccc(-c2noc(CSc3ccc(C)cc3)n2)cc1	inactive	
Cc1cccc(C)c1Nc1nnc(SCC(=O)Nc2sccc2C#N)s1	inactive	
COc1ccc(Br)cc1C(=O)NC(=S)Nc1cc(-c2nc3ccccc3[nH]2)ccc1C		-3.02% [at 1.84 µM]
c1ccc(C2=Nc3cccc4cccc(c34)N2)cc1	inactive	
CCOc1ccccc1C(=O)NC1(C(F)(F)F)C(=O)Nc2c1c(=O)[nH]c(=O)n2-c1ccc(F)cc1 (configuration not stated)	inactive	
COc1ccccc1/C=C/c1nc(C#N)c(NC(C)c2ccccc2)o1 (configuration not stated)	inactive	
C=CC(C1=CC(=O)C=CC1=O)c1ccc(O)cc1 (configuration not stated)	inactive	
COc1ccc(-c2noc(CN(C)S(=O)(=O)c3ccc(C)cc3)n2)cc1	inactive	
CCCOc1ccc(CNC(=O)C2CCN(c3nn4c(=O)cc(C)nc4s3)CC2)cc1	inactive	
CCOC(=O)CSc1nnc(NC(=O)c2cccc(S(=O)(=O)N3CCCCC3)c2)s1	inactive	
COc1cc(OC)c(NC(=O)c2c3c(nn2C)-c2ccccc2SC3)cc1Cl	inactive	
Nc1nc(NCCCN2CCOCC2)nc(Nc2ccccc2)c1[N+](=O)[O-]	inactive	
Cn1c(COc2ccccc2C(C)(C)C)nc2ccccc21	inactive	
Cc1nc(-c2ccc(NC(=O)c3cccs3)cc2)cs1	3.16 µM (active)	
CCc1cc(C(N)=O)c(NC(=O)c2ccc(OC)cc2)s1	11.2 µM (active)	
CC(C)(C)NS(=O)(=O)c1ccc(NC(=O)NC2CCCCC2)cc1	inactive	
COc1cc(C(=O)N(Cc2ccc(C(C)C)cc2)C2CCS(=O)(=O)C2)cc(OC)c1OC (configuration not stated)	inactive	
Cc1ccc(-n2c(SCC(=O)Nc3cccc(F)c3)nc3c(oc4ccccc43)c2=O)cc1C	inactive	
CCc1cc2c(cc(C(=O)OC)n2Cc2nc(-c3ccc(C)cc3)oc2C)s1	inactive	

Structure (SMILES)	Potency	activity change, positive = activation
CC1CCN(c2nc3ccc(C(=O)N4CCN(c5ccccc5)CC4)cc3s2)CC1	inactive	
O=C(Nc1nnc(SCc2ccccc2)s1)c1ccco1	inactive	
COC(=O)c1sc2ncccc2c1-n1c(C)ccc1C	inactive	
Cc1ccc2oc(C(=O)Nc3ccc(S(=O)(=O)N4CCCCCC4)cc3)cc(=O)c2c1	inactive	
Cc1ccc(NC(=O)CNCc2ccccn2)cc1S(=O)(=O)N(C)C	inactive	
C1=C(CCNc2ncnc3c2cnn3-c2ccccc2)CCCC1	12.6 µM (active)	
CC(C)(C)NC(=O)CSC(=Nc1ccccc1F)NC#N	20 µM (active)	
COc1ccc(/C=C/c2nc(C#N)c(NCc3ccc(F)cc3)o2)cc1OC	inactive	
COC(=O)c1ccc(CSc2ccc3nnc(-c4ccccc4)n3n2)o1	inactive	
Cc1ccsc1CN(C(=O)c1oc2ccc(Br)cc2c1C)C1CCS(=O)(=O)C1 (configuration not stated)	inactive	
FC(F)Oc1ccc(NC(=S)NCc2ccco2)cc1Cl	inactive	
COc1cc(OC)cc(C(=O)Nc2c(C(=O)Nc3ccc(F)cc3)oc3ccccc23)c1	inactive	
CCOC(=O)c1c(NC(=O)CCl)sc(C(=O)N(CC)CC)c1C	inactive	
Cc1cc(-c2n[nH]c(=S)n2/N=C/C(Br)=C/c2ccccc2)n[nH]1	inactive	
COc1ccc(C(=O)/C=C/Nc2ccccn2)cc1	1.41 µM (active)	
CCc1c(C)sc(NC(=O)/C=C/c2ccc3c(c2)OCO3)c1C(=O)OC	inactive	
CC(=O)Cc1nsc(NC(=O)c2csc3c2CCCC3)n1	inactive	
NC1=NC(c2cc(F)cc(F)c2)n2c(nc3ccccc32)N1 (configuration not stated)	inactive	
COc1ccc(N/N=C2/CCCCC2=O)cc1	inactive	
